Measurements published in PubChem BioAssay (NCI).
Compounds without any hit were thinned out: in the full panel of roughly 83,000, 20% have a hit.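 Growth was measured after 48 h exposure to one concentration of compound in 96-well plates. Values under 10 count as active.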 Active and inactive are the calls of the source.

Assays:
Test in all cases: NCI-60 one-dose screen, 48 h (100 = growth as untreated, 0 = no growth, -100 = all killed)
[1] = tested on: SR leukemia; settings: 10 µM unless noted
[2] = tested on: RPMI-8226 leukemia; settings: 10 µM unless noted
[3] = tested on: OVCAR-8 ovarian; settings: 10 µM unless noted
[4] = tested on: OVCAR-5 ovarian; settings: 10 µM unless noted
[5] = tested on: SK-OV-3 ovarian; settings: 10 µM unless noted
[6] = tested on: IGROV1 ovarian; settings: 10 µM unless noted
[7] = tested on: OVCAR-3 ovarian; settings: 10 µM unless noted
[8] = tested on: HS 578T breast; settings: 10 µM
[9] = tested on: NCI/ADR-RES ovarian; settings: 10 µM unless noted
[10] = tested on: T-47D breast; settings: 10 µM unless noted
[11] = tested on: BT-549 breast; settings: 10 µM unless noted
[12] = tested on: MDA-MB-435 melanoma; settings: 10 µM unless noted
[13] = tested on: SW-620 colon; settings: 10 µM unless noted
[14] = tested on: MCF7 breast; settings: 10 µM unless noted
[15] = tested on: HCT-116 colon; settings: 10 µM unless noted
[16] = tested on: HCC-2998 colon; settings: 10 µM unless noted
[17] = tested on: KM12 colon; settings: 10 µM unless noted

Measured: growth

O=c1[nH]c2ccccc2n2cc3cccnc3c12
inactive: [1] 36% | [2] 89.3% | [3] 63.4% | [4] 140% | [5] 82.5% | [6] 90.2% | [7] 91.8% | [8] 88.4% | [9] 58.8% | [10] 81% | [11] 111% | [12] 12.5% | [13] 31.5% | [14] 32.2% | [15] 33% | [16] 82.1% | [17] 52.6%

COc1ccc2[nH]cc(/C=C3\C(=O)Nc4ccccc43)c2c1
inactive: [2] 31.3% | [3] 31.9% | [4] 52.9% | [5] 38.9% | [7] 35.5% | [8] 33.2% | [9] 23.1% | [10] 36.6% | [11] 48.5% | [13] 11.4% | [14] 16.3% | [15] 17.9% | [16] 36% | [17] 13.7%
active: [1] 2.21% | [6] -21.9% | [12] -41.6%

COc1c(-c2cc(-c3ccc(C)o3)[nH]c(=O)n2)c(O)cc2occc12
active: [12] -38.6%
inactive: [1] 27.1% | [2] 74.8% | [3] 73% | [4] 99% | [5] 81.8% | [6] 58.4% | [7] 32.9% | [8] 54.5% | [9] 29.7% | [10] 45.5% | [11] 54% | [13] 22.3% | [14] 28.1% | [15] 42.8% | [16] 92.1% | [17] 36.1%

c1ccc(C(CC2=NCCCN2)c2ccccc2)cc1
inactive: [1] 103% | [2] 116% | [3] 101% | [4] 95.9% | [5] 95.5% | [6] 108% | [7] 117% | [8] 95.7% | [9] 101% | [10] 101% | [11] 95.1% | [12] 94% | [13] 100% | [15] 97.3% | [16] 102% | [17] 99.7%

O=C(C(Br)C(Br)c1ccccc1)C(Br)C(Br)c1ccccc1 (stereo not drawn)
active: [1] -44.9% | [2] -36.6% | [3] -10.8% | [4] -57.4% | [6] -49.5% | [7] -79.9% | [10] -30.6% | [11] -82.8% | [12] -37.5% | [13] -71.1% | [14] -19.2% | [15] -99.5% | [16] -8.59% | [17] -63.3%
inactive: [5] 83.1% | [8] 39.4% | [9] 17.1%

Cc1ccc2cc3c(NC(=O)c4cccnc4)nn(C)c3nc2c1
inactive: [1] 95.8% | [2] 76.3% | [3] 94.6% | [4] 102% | [5] 94.2% | [6] 80.6% | [7] 91.1% | [8] 96% | [9] 95% | [10] 69.6% | [11] 97.4% | [12] 95.5% | [13] 92.5% | [14] 81.6% | [15] 86.2% | [16] 91% | [17] 85.6%

COc1ccccc1/C=N\NC(=S)Nc1ccc(F)cc1
active: [12] 1.12%
inactive: [1] 28.6% | [2] 79.8% | [3] 78.7% | [4] 94.1% | [5] 89.2% | [6] 72.1% | [7] 69.7% | [8] 70.3% | [9] 38.4% | [10] 72.5% | [11] 73.3% | [13] 37.5% | [14] 60.5% | [15] 68.7% | [16] 66.5% | [17] 51.4%

CCOC(=O)c1ccc(NCCC(=O)O)cc1
inactive: [1] 103% | [2] 115% | [3] 104% | [4] 110% | [5] 113% | [6] 112% | [7] 138% | [8] 104% | [9] 113% | [10] 101% | [11] 110% | [12] 116% | [13] 110% | [14] 92.4% | [15] 111% | [16] 103% | [17] 110%

COc1ccc2[nH]c(O)c(/C=c3/ccc4c(c3)N=C(c3ccc(F)cc3)N=4)c2c1
active: [6] -7.41% | [15] -22.6%
inactive: [1] 59.8% | [2] 76.5% | [3] 76.9% | [4] 113% | [5] 62.9% | [7] 75.3% | [8] 51.1% | [9] 75.2% | [10] 28.3% | [11] 26.7% | [12] 57.8% | [13] 41.3% | [16] 104% | [17] 74.9%

COc1cc(NCCCCC(C)N)c2nccc(C)c2c1 (stereo not drawn)
active: [14] 4.24%
inactive: [1] 98.7% | [2] 75.2% | [3] 97% | [4] 81.6% | [5] 93.3% | [6] 71.3% | [7] 73.5% | [8] 80.2% | [9] 100% | [10] 48.1% | [11] 94.5% | [12] 106% | [13] 93.3% | [15] 99.2% | [16] 63.9% | [17] 94.7%

CCCCc1n(Cc2ccc3ccccc3n2)cc[n+]1Cc1ccc2ccccc2n1
inactive: [3] 15% | [4] 25.2% | [5] 24.4% | [6] 17.8% | [8] 41.5% | [9] 97.9% | [13] 22.1% | [16] 18.5%
active: [1] 6.57% | [2] -20.3% | [7] 9.83% | [10] 6.69% | [11] 2.91% | [12] 7.37% | [14] 7.29% | [15] 9.88% | [17] 5.78%

Cc1cc(-c2nnc(/C=C/c3ccc4c(c3)OCO4)o2)n[nH]1
active: [12] -25.4%
inactive: [1] 18.7% | [2] 66.5% | [3] 91.5% | [4] 92.2% | [5] 80.6% | [6] 40.7% | [7] 63.4% | [8] 80% | [9] 31.3% | [10] 60.9% | [11] 35.1% | [13] 25.5% | [14] 31.7% | [15] 48.1% | [17] 36.1%

CN1CCN(Cc2ccc(NC(=O)c3ccc(C#N)c(C#Cc4cnc(N)c5ncccc45)c3)cc2C(F)(F)F)CC1
inactive: [2] 69.7% | [3] 12.6% | [4] 18% | [5] 97.6% | [6] 55.3% | [7] 102% | [8] 68.2% | [9] 94% | [10] 112% | [11] 103% | [12] 56% | [13] 23.4% | [14] 16.3% | [16] 112% | [17] 13.5%
active: [1] 9.25% | [15] -10.5%

CCN(CC)CCCNc1cccc2c(C)cc(OC)nc12
inactive: [1] 78.3% | [2] 92.3% | [3] 97.9% | [4] 95.5% | [5] 106% | [6] 89.5% | [7] 99.9% | [8] 96.4% | [9] 95.9% | [10] 98.7% | [11] 87.4% | [12] 115% | [13] 102% | [14] 84.8% | [15] 95.1% | [16] 90.2% | [17] 100%

CCCCN(CCCC)CCC(O)c1cc2ccc(C(F)(F)F)cc2c2cc(C(F)(F)F)ccc12 (stereo not drawn)
inactive: [3] 48.6% | [4] 74.9% | [5] 74.2% | [6] 40.3% | [7] 30.2% | [8] 58% | [9] 59.8% | [10] 52.1% | [11] 91.3% | [12] 54.2% | [13] 40.4% | [15] 30.5% | [17] 12.9%
active: [1] -36.8% | [2] -9.02% | [14] 6.74% | [16] -34.8%

O=C(c1ccccc1)N(CCCCl)C(=O)N(CCCCl)C(=O)c1ccccc1
inactive: [1] 101% | [2] 88.1% | [3] 97.2% | [4] 87% | [5] 84.5% | [6] 90.7% | [7] 93.7% | [8] 93.9% | [9] 91.1% | [10] 93.1% | [11] 103% | [12] 89.6% | [13] 89.8% | [14] 119% | [15] 90.9% | [16] 95.3% | [17] 88.3%

COc1cc(-c2nc(-c3nc4cc(C(=O)c5ccccc5)ccc4[nH]3)cc3c2[nH]c2ccccc23)cc(OC)c1OC
inactive: [1] 81.6% | [2] 42% | [3] 67.4% | [4] 103% | [5] 146% | [6] 107% | [7] 101% | [8] 95.7% | [9] 88.7% | [10] 88.9% | [11] 79.7% | [12] 96.2% | [13] 103% | [14] 86.3% | [15] 82.6% | [16] 104% | [17] 84.5%

CCOC(=O)C(Nc1ccccc1)C(=O)OCC
inactive: [1] 106% | [2] 106% | [3] 105% | [4] 100% | [5] 105% | [6] 92.3% | [7] 129% | [8] 117% | [9] 102% | [10] 102% | [11] 95.1% | [12] 110% | [13] 111% | [14] 95.8% | [15] 101% | [16] 103% | [17] 115%
